Measured potencies and affinities stand elsewhere. Activity calls are given as the source filed them.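 How the source made its calls: active means cell killing, meaning signal decrease, with fitted half-maximal dose at or below ten times the top valid tested dose; inconclusive means poor fit, or flat curve with 30 to 70% signal loss; inactive means the rest.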
assay: HeLa cell cytotoxicity, dose response, cytotoxicity control for MITF activator project, CellTiter-Glo luminescence, cherry-pick samples (AID 540259); settings: HeLa viability, CellTiter-Glo ATP luminescence, 24 h; series mostly up to 35 µM; activity change, negative = cytotoxicity: at the top concentration;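 further: 0% = DMSO neutral control and -100% = mitoxantrone positive control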

| Compound | activity change, negative = cytotoxicity |
| --- | --- |
| Cc1ccc(-c2csc(NC(=O)c3ccc(Br)cc3)c2C(=O)O)cc1 | 6.5% (inactive) |
| Cc1ccc(NC(=O)Nc2ccc3c(c2)OCO3)c(OC(F)F)c1 | 3.43% (inactive) |
| COC(=O)c1cc(-c2ccc(OC)cc2)n[nH]1 | 3.91% (inactive) |
| COc1ccccc1NC(=O)Nc1nc2ccc(S(N)(=O)=O)cc2s1 | 12.1% (inactive) |
| CCS(=O)(=O)Nc1ccc(C(=O)NCCSc2ccccc2)cc1 | -0.036% (inactive) |
| CCN(CC)S(=O)(=O)c1cc(C(=O)Nc2cc(C)[nH]n2)ccc1Cl | 0.409% (inactive) |
| Cc1ccc(-c2csc(C(C#N)=C3CCCC3)n2)cc1 | -7.26% (inactive) |
| CCc1c(C(=O)Nc2ccc(C)c(C)c2)[nH]c(C)c1C(C)=O | 0.691% (inactive) |
| CCCCC(=O)Nc1sc2c(c1C#N)CC(C)(C)OC2 | 4.44% (inactive) |
| O=C(CC(Nc1ccccc1)C(=O)O)c1ccccc1 (stereo unspecified) | 11.1% (inactive) |
| Brc1ccccc1-n1nnc(-c2nccs2)n1 | -4.12% (inactive) |
| O=C(Nc1ccccc1)Nc1ccc2nnsc2c1 | -3.18% (inactive) |
| CN1CCN(/N=C/c2ccc(Br)cc2)CC1 | 1.36% (inactive) |
| Cc1cccc(C(=O)Nc2ccn(C)n2)c1 | 14.6% (inactive) |
| O=C(Nc1ccc(Br)cc1F)c1ccc2nsnc2c1 | -0.602% (inactive) |
| CCC(=O)c1ccc(OCc2ccccc2)c(OC)c1 | -0.933% (inactive) |
| CC1CCN(C(=O)Nc2ccc3nsnc3c2)CC1 | 7.47% (inactive) |
| CCS(=O)(=O)N1Cc2ccccc2CC1C(=O)NCc1cccc(OC)c1 (stereo unspecified) | 3.08% (inactive) |

| Compound | activity change, negative = cytotoxicity |
| --- | --- |
| Clc1ccc(-c2cnnc(-c3ccccn3)n2)cc1 | 6.06% (inactive) |
| Cc1cnc(NC(=O)Nc2ccc(Cl)cc2)s1 | 11.5% (inactive) |
| O=S(=O)(c1cccs1)N1CCCc2cccc(O)c21 | -14.1% (inactive) |
| O=C(O)c1ccc(N/N=C/c2cccc(C(F)(F)F)c2)cc1 | -0.976% (inactive) |
| CN(C)c1ccc(CSc2ccccc2)cc1 | 4.63% (inactive) |
| COc1ccc(/C(C)=N/Nc2nncc3ccccc23)cc1 | -7.02% (inactive) |
| c1cnc2nc(-c3ccc4c(c3)OCO4)cn2c1 | -4.65% (inactive) |
| Cc1ccccc1-c1nc2cc(Cl)ccc2o1 | -4% (inactive) |
| CCCn1nnc(NC(=O)c2ccc(-c3ccccc3)cc2)n1 | 18.3% (inactive) |
| Nc1ncccc1OCc1ccc(Br)cc1 | -6.3% (inactive) |
| COc1ccc(/C=C2\OC(=O)c3c(OC)cccc32)cc1OC | 11.9% (inactive) |
| NC(=O)c1ccc(-c2noc(-c3cccc(Cl)c3)n2)cc1 | 14.2% (inactive) |
| Clc1ccc(-n2nnc(-c3cccnc3Cl)n2)cn1 | 5.34% (inactive) |
| CC(C)(C)C(=O)N1CCN(c2nc3ccccc3s2)CC1 | -0.769% (inactive) |
| COc1cc(/C=C/c2nc3ccccc3c(=O)[nH]2)ccc1OC(F)F | 0.185% (inactive) |
| Nc1c(C(=O)C2CC2)sc2nc3c(cc12)CCC3 | -0.641% (inactive) |
| CC(C)(C)c1ccc(SCCc2ccccn2)cc1 | 10.3% (inactive) |
| CCn1cnc2cc(NCc3ccccc3Cl)ccc21 | -1.68% (inactive) |

Source: PubChem BioAssay AID540259 (Broad Institute, 2011)
